Sampled rows, rich in hits. Any-hit rate of the full collection: about 4.4%.
TIM10 inh: TIM10 yeast growth inhibition; inhibition, % at 10 µM; S. cerevisiae TIM10 strain growth, BacTiter-Glo luminescence, 24 h; actives 1.4% (n = 330,000);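 active means inhibition of 40% or more at the single tested concentration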;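 further: wild-type TIM10 isogenic control strain grown at permissive 25 °C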
PfHsp90 set2: growth inhibition of yeast expressing Plasmodium Hsp90; S. cerevisiae expressing PfHsp90, BacTiter-Glo ATP, 48 h; yeast lacking PDR1 and PDR3 efflux regulators; inhibition, % at 9.4 µM; actives 0.32% (n = 310,000);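 active means every replicate shows inhibition above about 80%, whatever the replicate mean, limit read from the data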;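 further: 0% = DMSO neutral controls and 100% = 20 µM radicicol positive controls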
SUMO Mot1 rescue: blocks SUMOylation pathway, rescuing yeast Mot1-301 growth; S. cerevisiae Mot1-301 growth rescue, ATP luminescence, 38.5C; percent above DMSO median, 100 means doubled; growth rescue, % at 18.8 µM; actives 1% (n = 320,000);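 active means every valid replicate shows activation above 250% relative to neutral control wells; inactive means the rest, any valid replicate at or below 250%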;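 further: OY570 slx delta 5 strain wells were the positive control but not used for scaling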
tim10-1 inh: tim10-1 yeast growth inhibition | S. cerevisiae tim10-1 ts strain growth, BacTiter-Glo, 24 h | inhibition, % at 20 µM | actives 2.2% (n = 330,000);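 active means inhibition of at least 40%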;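 further: mutant grown at 25 °C; 0% = DMSO wells with yeast and 100% = wells holding no yeast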
tim23-1 inh: growth inhibitors of tim23-1 mutant yeast; inhibition, % at 20 µM; AID 463212; actives 1.3% (n = 330,000); S. cerevisiae tim23-1 growth, BacTiter-Glo luminescence, 24 h;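 active means growth inhibition of the mutant yeast at or above 50%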;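 further: temperature-sensitive mutant grown at 25 °C; plate controls were DMSO-treated mutant yeast for no effect and medium wells lacking yeast for full effect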
tim10-1 conf: confirmation of tim10-1 mutant yeast growth inhibitors; shares compounds with tim10-1 inh; S. cerevisiae tim10-1 ts strain growth, BacTiter-Glo, 24 h; inhibition, % at 20 µM; actives 56% (n = 7,400); AID 463213;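 active means inhibition of yeast growth at or above a set limit in either of two repeat tests at 20 µM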;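 further: tim10-1 mutant grown at permissive 25 °C to find synthetic lethal compounds; 0% = DMSO yeast wells and 100% = medium wells without yeast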
tim10 confirm: confirmation of TIM10 yeast growth inhibitors; S. cerevisiae tim10 strain growth, BacTiter-Glo luminescence, 24 h; actives 63% (n = 4,600); shares compounds with TIM10 inh; inhibition, % at 10 µM;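 active means inhibition of yeast growth at or above a set limit in either of two replicates at 10 µM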;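 further: this counterscreen used the strain with wild-type TIM10; 0% = yeast with DMSO and 100% = medium wells lacking yeast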
* marks the source's active call; other numbers are inactive results; nt = not tested or not shown.

SMILES	TIM10 inh	PfHsp90 set2	SUMO Mot1 rescue	tim10-1 inh	tim23-1 inh	tim10-1 conf	tim10 confirm
Cc1ccccc1-c1nc(CS(=O)(=O)CC(=O)NCCCN2CC(C)CC(C)C2)c(C)o1 (centres undefined)	-1.3	-3.7	6.2	-16.0	-12.9	nt	nt
CC(N=c1ccccn1C(=O)Nc1cccc(C(F)(F)F)c1)c1ccco1 (centres undefined)	32.8	nt	50.3	41.2*	28.9	32.7*	nt
Cc1ccc(NC(=S)NNC(=O)c2ccc(N3CCOCC3)c([N+](=O)[O-])c2)cc1Cl	27.7	-41.9	0.4	-5.4	14.4	nt	nt
Cc1cc(NC(=O)C2CC2)ncc1NC(=O)C12CC3CC(CC(C3)C1)C2	47.6*	30.4	85.8	53.8*	48.4	39.6*	-21.4
F[B-](F)(F)COCc1ccccc1Br	nt	16.3	nt	nt	nt	nt	nt
Cc1ccc(C(=O)NCCC2=CCCCC2)cc1S(=O)(=O)N1CCOCC1	-6.4	nt	-6.7	19.7	23.1	nt	nt
Cc1cc(NC(=O)C(C)Sc2nnc(NCc3ccco3)s2)no1 (centres undefined)	-8.3	-14.4	-6.5	-7.7	-6.9	nt	nt
CC/C(=N\NC(=O)Cc1ccc(Br)cc1)c1cccs1	-6.0	33.6	-12.7	-1.9	-0.4	nt	nt
Brc1cc(-c2ccccc2)nc(-c2ccccc2)n1	14.1	nt	0.7	-2.2	3.7	nt	nt
COc1ccc(C(C)=O)cc1Cn1nc(C)c([N+](=O)[O-])c1C	10.4	-14.6	-1.2	12.9	18.2	nt	nt
Clc1cccc(CN2CCc3c([nH]c4ccccc34)C2)c1Cl	59.9*	7.2	73.5	71.7*	46.1	66.0*	65.8*
O=C(/C=C/c1cccs1)c1cc(F)ccc1OC(=O)N1CCOCC1	53.9*	-11.4	-1.1	52.7*	47.1	54.8*	-26.4
CCOc1cc(/C=N/Nc2nc3ccccc3[nH]2)cc(Br)c1OCC(=O)N(C)C	15.8	nt	-6.9	7.1	-4.4	nt	nt
CC(C)(C)NC(=O)C(=O)NCc1ccccn1	-15.3	8.2	2.8	8.4	8.5	nt	nt
CC(=O)c1ccc(OC(=O)Cc2cccc3ccccc23)cc1	31.2	-1.0	35.5	46.1*	43.4	36.2*	nt
C=C1CC2(CC(c3ccccc3)OC(c3ccccc3)C2)OC1=O (centres undefined)	nt	12.5	nt	nt	nt	nt	nt
O=C(NC(=S)Nc1cccc([N+](=O)[O-])c1)C1CCCC1	46.9*	14.2	-11.6	54.1*	48.8	44.8*	51.5*
O=C(Nc1cc(Sc2ccccn2)cc([N+](=O)[O-])c1)c1cccc(F)c1	33.9	16.2	-11.5	43.9*	48.0	53.5*	nt
O=C(Nc1cccc([N+](=O)[O-])c1)NC1CCCCCCC1	44.1*	21.8	-4.0	42.7*	43.6	36.2*	42.4*
CC(NC(=O)/C(C#N)=C/c1ccc([N+](=O)[O-])o1)c1ccccc1 (centres undefined)	61.7*	-5.8	146.1	50.4*	-71.1	23.1	92.8*
CC(C)c1ccc(N2C(=O)CC(Sc3ncn[nH]3)C2=O)cc1 (centres undefined)	69.3*	-47.7	nt	45.6*	0.2	51.9*	62.5*
CCCCCC(=O)NC(=S)Nc1ccccc1C(=O)OC	43.1*	4.9	-19.1	40.0*	44.6	23.5	34.1*
Cc1ccc(C(=O)N2CCc3ccccc3C2)cc1S(=O)(=O)N1CCOCC1	11.8	10.0	5.2	27.8	30.7	nt	nt
COc1cc2c(cc1NC(=O)c1cccc([N+](=O)[O-])c1)oc1ccccc12	-27.2	-27.6	5.1	-10.4	-16.9	nt	nt
COc1ccc2[nH]c(C)c(CCNC(=S)Nc3ccccc3C)c2c1	12.3	18.6	152.9	28.5	6.3	nt	nt
SMILES	TIM10 inh	PfHsp90 set2	SUMO Mot1 rescue	tim10-1 inh	tim23-1 inh	tim10-1 conf	tim10 confirm
c1cncc(-c2nc(N3CCCCCC3)c3ccccc3n2)c1	25.9	14.1	nt	49.6*	43.5	32.0*	nt
CCc1ccc(NC(=S)N2CCCCCCC2)cc1	40.6*	-12.5	-1.7	42.3*	28.8	30.6	17.3
O=C(/C=C/c1ccccc1)Nc1ncn[nH]1	52.9*	22.6	4.3	48.6*	41.0	56.2*	48.3*
NC(=O)/C=C/C(=O)Nc1ccc(Cl)cc1	55.4*	24.0	23.3	61.0*	33.6	61.1*	55.5*
C=CCNC(=O)N1CCc2[nH]c3ccc(F)cc3c2C1	3.8	-1.8	121.7	10.2	-2.7	nt	nt
O=C(NNC1=C(C(=O)C(F)(F)F)CCC1)c1ccc(Cl)cc1	41.1*	122.3*	-4.3	53.3*	49.6	-16.5	39.5*
Cc1ccc2c(c1C)NC(=O)C21N2CCCC2C(C(=O)c2ccc3ccccc3c2)C12C(=O)Nc1ccccc12 (centres undefined)	nt	30.4	nt	nt	nt	nt	nt
Clc1ccc2c(N/N=C/c3cccnc3)ccnc2c1	71.4*	-9.5	0.2	51.3*	39.7	56.8*	79.4*
CC(C)c1nc2oc3c(NCC4CCCO4)ncnc3c2c2c1CCC2 (centres undefined)	45.5*	nt	15.9	45.5*	30.5	26.8	12.8
Cc1ccc(C)c(NC(=S)NNC(=O)c2csc3c2CCC(C)C3)c1 (centres undefined)	-13.0	-9.0	95.7	44.5*	23.3	34.4*	nt
CCCCN(C(=O)c1cc(S(=O)(=O)N2CCCCCC2)ccc1OC)c1c(N)n(CCC)c(=O)[nH]c1=O	1.7	nt	17.4	-7.1	4.4	nt	nt
CCCCn1c(CCC)nc([N+](=O)[O-])c1Sc1ccc(Cl)cn1	49.0*	-21.8	0.0	43.9*	47.0	40.0*	42.1*
COc1cccc(NC(=O)COC(=O)CCSc2ccccc2)c1	4.0	-18.2	0.2	21.6	31.8	nt	nt
CCOC(=O)c1c(NC(=O)CSc2nnc(-c3ccco3)o2)sc(C(C)=O)c1C	-8.4	9.1	2.2	17.9	12.4	nt	nt
O=C(O)/C=C/C(=O)NCc1csc2ccccc12	7.8	4.0	-9.7	-14.9	12.6	nt	nt
COc1cc2c(cc1NS(=O)(=O)N1CCCC1)oc1ccccc12	46.9*	13.5	nt	42.7*	37.1	29.2	43.0*
CC(=O)NC1C(c2nc3ccccc3s2)=C(c2ccccc2)C(=O)N1c1ccc(C)cc1 (centres undefined)	50.7*	0.4	286.2	53.4*	34.1	50.5*	37.0*
CCn1c2ccccc2c2cc(/C=N/n3cn[nH]c3=S)ccc21	48.4*	3.5	7.1	51.1*	36.5	35.0*	49.0*
COc1cccc(C(C[N+](=O)[O-])c2c(C)[nH]n(-c3ccccc3)c2=O)c1 (centres undefined)	62.1*	14.3	215.4	51.4*	27.3	64.5*	89.2*
